These results are taken from ChEMBL document CHEMBL1201862, “PubChem BioAssay data set” (2004).

In all, about 53,000 sequences went through this assay and about 5,500 (10%) were called active. Rule as the data show it: active = GI50 up to about 1.1 µM and inactive = higher. The full list was thinned out, with actives kept by preference. Results with a measured potency or affinity are listed apart.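 Growth conditions: 96-well plates. Treatment: test compound, 48 hours, 5 concentrations. Analysis: linear interpolation between bracketing concentrations; unreached endpoints set to highest concentration. GI50 is the concentration that inhibits growth by half.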

The assay deals with HL-60. In words: NCI tumour cell line growth inhibition, 48 h.
The substance “ACRIFLAVINE HYDROCHLORIDE, CHEMBL5219995” displayed a GI50 of 333 nM.
The same measure for “[Bis(aminomethyl)tetramethylenesilane]tetrachloropaltinum(IV), CHEMBL2146189”: 115 nM; for “[Bis(aminomethyl)dimethylsilane]tetrachloroplatinum(IV), CHEMBL2146190”: 248 nM.
Then “cis-Bis[[(trimethylsilyl)methyl]amino]tetrachloroplatinum(IV), CHEMBL2146191”, with 1760 nM; and “[Bis(aminomethyl)ethylmethylsilane]tetrachloroplatinum(IV), CHEMBL2146192”, with 156 nM; and CISPLATIN, CHEMBL11359, with 542 nM.
With “[Bis(aminomethyl)diethylsilane]tetrachloroplatinum(IV), CHEMBL2146203”, the GI50 was 91.2 nM.
Then “[Bis(aminomethyl)pentamethylenesilane]tetrachloropaltinum(IV), CHEMBL2146204”, with 56.6 nM.
With “[Bis(aminomethyl)tetramethylenesilane]dichloropaltinum(II), CHEMBL2146205”, the GI50 is 1570 nM.
Then “[Bis(aminomethyl)dimethylsilane]dichloroplatinum (II), CHEMBL2146201”, with 1300 nM.
Substance “mu-(1,7-nanodiamine-N,N')bis-(cis-aminedichloroplatimum (II)), CHEMBL2146215” had a GI50 of 1640 nM.
Then “[Bis(aminomethyl)pentamethylenesilane]dichloropaltinum(II), CHEMBL2146202”, with 51.3 nM.
